# High-throughput results as filed in PubChem BioAssay.
# Sampled rows, rich in hits. Any-hit rate of the full collection: about 3.8%.
# TGFb inhibitor = blocks TGF-b signaling; HepG2 CAGA-GFP TGF-b/SMAD3 reporter, GFP fluorescence, 18 h; TGF-beta stimulated, 500 pg/mL final; AID 588855; Potency, µM (highest dose often 46.1 µM), for the others: top-dose activity, negative = inhibition, hits mostly inhibitors; 1.2% of 410,000 active; further: on the % scale 0 is the no-effect control and ±100 the full control effect; nearly all actives have a fitted effect of over 65% in size
#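 Cell-based qHTS in HEPG2 carrying a CAGA-GFP Smad reporter; compounds added before 500 pg/mL final TGF-beta, 18 h incubation at 37 degrees C, GFP fluorescence quantified per cell by imaging cytometry.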
# HepG2 viability = kills HepG2 cells in TGF-b inhibitor counter-screen | HepG2 CAGA-GFP viability, ATP luminescence, 18 h | 0.76% of 410,000 active | Potency, µM (top dose mostly 46.1 µM), without a hit: top-dose activity change, negative = cytotoxicity, usual class: cytotoxic
#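 CellTiter-Glo luminescence gave cytotoxicity after 18 hours at 37 degrees C. The cells were HepG2 CAGA-GFP in 1% FBS DMEM, stimulated with 500 pg/mL TGF-beta after compound addition. %Activity was normalised to no-cell wells (complete cell-killing) and DMSO (no toxicity), and curves were fitted and classified.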
# HT1080NT lethal = kills 2HG-producing HT-1080-NT fibrosarcoma cells; HT-1080-NT fibrosarcoma viability, CellTiter-Glo ATP luminescence, 48 h; Potency, µM (doses to about 46.1 µM), without a hit: at the highest dose activity, negative = less viability, usual class: cytotoxic; 1.6% of 360,000 active;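 further: NT is the 2HG producing partner of a matched IDH1 knockdown line; 0% = DMSO-treated cells and -100% = media-only wells without cells; nearly all actives have a fitted effect of over 55% in size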
#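 750 cells/well, RPMI + 5% FBS; 2 h settle, compound pin-transfer, 48 h at 37 degrees C. CellTiter-Glo 10 min RT, luminescence. Normalized to DMSO and media-only wells.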
# HT1080 IDH1KD tx = kills HT-1080 cells with IDH1 knockdown; Potency, µM (series often up to 46.1 µM), inactives show top-dose activity, negative = toxicity, actives largely listed as cytotoxic; 2% of 360,000 active; AID 686971; HT-1080 IDH1 knockdown viability, ATP luminescence, 48 h;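 further: 0% = DMSO wells and -100% = cell-free medium wells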
#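 Using the IDH1-knockdown HT-1080 line run in the same batch and compound series as the NT line, viability after 48 h at 37 °C was determined by CellTiter-Glo luminescence and expressed as % activity.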
# ATXN2 expr inh = reduces ATXN2 reporter expression in HEK-293 cells; Potency, µM (highest dose often 57 µM), for inactives: at the highest dose activity change, negative = inhibition, usual class: inhibitors; HEK-293 ATXN2-luciferase reporter, luminescence, 24 h; 0.72% of 360,000 active; further: on the % scale 0 is the no-effect control and ±100 the full control effect; nearly all actives have a fitted effect of over 55% in size
#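 ATXN2-luciferase reporter cells (luciferase flanked by upstream and downstream ATXN2 gene portions) were treated 24 h at 37 °C with compounds at up to 57 uM. SteadyGlo luminescence gave expression; GF-AFC fluorescence gave viability.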
# S2 tox = reduces viability in counter-screen for ATXN expression inhibitors | S2 cells (HEK-293 line with an ATXN2-luciferase reporter) viability, CellTiter-Fluor protease fluorescence, 24 h | Potency, µM (doses to about 56.7 µM), actives largely listed as cytotoxic | 0.49% of 400,000 active | AID 651635; further: nearly all actives have a fitted effect of over 40% in size
# Starred values were filed as active, the others as inactive; i = inactive; ? = inconclusive; / = no result shown. The call rests on the fitted dose curve; in most records, active means well fitted curve in the direction sought with a large enough effect; inconclusive means small, poorly fitted or top-dose-only effect, or another doubt; inactive means no such curve, though single readings can be large; an effect the other way counts as inactive or inconclusive. Potency means the concentration at half of the fitted maximal effect.
SMILES,TGFb inhibitor,HepG2 viability,HT1080NT lethal,HT1080 IDH1KD tx,ATXN2 expr inh,S2 tox
Cc1cc(C)c2nc(NCCCNC(=S)NCCCN(C)C)c(C#N)cc2c1,?,-132%,?,?,?,/
O=C(CC1Sc2ccccc2NC1=O)NNc1ccc(F)cc1 (stereo not drawn),-6%,2%,?,7.3µM*,-8%,i
CCN(CC)C(=O)c1ccc(-c2cccs2)s1,-16%,-10%,-4%,-2%,23%,i
Cc1ccc(SCc2cn3c(C)csc3n2)cc1,-10%,-42%,35µM*,?,-26%,i
CC(C)(C)c1ccc(S(=O)(=O)Nc2ccc(C(O)(C(F)(F)F)C(F)(F)F)cc2)cc1,13µM*,20µM*,18µM*,21µM*,?,18µM*
COC(=O)c1ccc2nc(-c3ccco3)c(Cc3ccccc3)n2c1,11µM*,-35%,?,?,12%,i
CCOc1cc(-c2ccc(OC(=O)c3ccc(Cl)cc3)c(OC)c2)cc(=O)c2c(C)oc(C)c12,0%,-1%,/,/,/,/
CCc1cc2c(cc1N1CCC(N3CCOCC3)CC1)C(C)(C)c1[nH]c3cc(C#N)ccc3c1C2=O,/,/,/,/,-25%,/
Cc1ccc(CC(=O)NCc2ccc(Cl)cc2)cc1,-17%,-20%,21µM*,9.2µM*,/,?
CC(=O)C1(O)C(C)CC2C3CC=C4CC(O)CCC4(C)C3CCC21C (stereo not drawn),9%,11%,3%,2%,9%,i
Cc1oc(-c2ccccc2NC(=O)C2CCCO2)nc1CNC(=O)c1cc(Cl)ccc1F (stereo not drawn),/,/,/,/,/,i
OC1(c2ccc(Br)cc2)CCN(Cc2cccc(Br)c2)CC1,?,11µM*,2%,0%,/,i
COc1cc(OC)c(OC)cc1/C=C/c1nc2ccccc2o1,6%,-28%,/,/,/,/
Cc1ccc(C(=O)COC(=O)c2nc(Cl)ccc2Cl)cc1,12%,2%,7%,4%,8%,i
CC(C)c1ccc(Nc2c(-c3ccccn3)nc3ccccn23)cc1,?,10µM*,/,/,?,?
COc1cccc(Cn2cnc(-c3ccccc3OC)c2-c2cccnc2)c1,/,/,?,-7%,-32%,i
CCN(CC)c1ccc(-c2nnc(SCC(=O)NCc3ccco3)n2C)cc1,-2%,-6%,/,/,/,/
O=C(c1ccc2c3n(nc2c1)-c1ccccc1CO3)N1CCCCC1,-11%,7.1µM*,16µM*,23µM*,-7%,i
C=CCOc1ccccc1CN(C(=O)CCl)c1ccc2c(c1)OCO2,?,-71%,3.7µM*,2.6µM*,?,/
COc1cc(CN2CCC3(CCC(CNC(=O)c4ccco4)O3)CC2)cc(OC)c1 (stereo not drawn),/,/,/,/,/,i
Cc1ccc(/C=N/NC(=O)c2cc(-c3ccncc3)nc3ccccc23)o1,?,3%,?,1.8µM*,-11%,i
Cc1ccc(OCCNC(=O)C(=O)NCc2ccco2)cc1,2%,8%,?,4.1µM*,-36%,i
C/C(O)=C(/C#N)c1nc2ccccc2[nH]1,13%,-3%,0%,-1%,3%,i
COc1cccc(-n2c(SC)nnc2C2CCN(CCC(C)c3ccc(C)o3)CC2)c1 (stereo not drawn),/,/,/,/,/,i
CCOC(=O)N1CCN(S(=O)(=O)c2ccc(C(=O)Nc3sc4c(c3C(N)=O)CCN(CC)C4)cc2)CC1,6%,-29%,?,?,-18%,i
SMILES,TGFb inhibitor,HepG2 viability,HT1080NT lethal,HT1080 IDH1KD tx,ATXN2 expr inh,S2 tox
COc1ccccc1Cc1c(-c2cccc(Cl)c2)nc2ccc(C)cn12,13µM*,-45%,?,?,0%,/
CC(=O)C1=CCC(c2ccccc2)N(S(=O)(=O)c2ccc(Cl)cc2)C1 (stereo not drawn),?,-14%,?,?,-29%,i
CCOc1cc(CNC(C)(C)CO)cc(Br)c1OCc1ccc(Cl)cc1Cl,?,13µM*,11µM*,10µM*,?,/
COc1ccc(N2CCN(C(=O)c3nn(-c4ccc(C)cc4)c(=O)n(C)c3=O)CC2)cc1,-17%,15%,/,/,-9%,i
COc1cc(CN(CC2CCCO2)C(=O)c2ccc(F)cc2)cc(OC)c1OC (stereo not drawn),-10%,1%,/,/,/,/
CCOC(=O)c1cnc2ccc(OC)cc2c1Nc1ccc2c(c1)OCCO2,4%,-22%,?,?,?,i
CCn1nc(C)cc1C(=O)NCC1CCC2(CCN(Cc3ccccc3F)CC2)O1 (stereo not drawn),/,/,/,/,/,i
O=C(C[N+]1(CCc2ccccc2)CCOCC1)c1ccccc1,5%,-33%,/,/,/,/
Cn1c(-c2ccc(Br)o2)nc2ccccc21,?,-64%,12µM*,18µM*,19%,i
COc1ccccc1C(=O)OCC(=O)Nc1ccc(N2CCCCC2)cc1,-5%,-8%,/,/,/,/
CCCCCCCOC(=O)C[N+](C)(C)CCOC1CC2CCC1(C)C2(C)C (stereo not drawn),?,18µM*,8.2µM*,18µM*,35µM*,?
